Our source for the binding response (% of control) values is PubChem BioAssay AID1531 (NMMLSC, 2009).

Among all 290,000 compounds or so, about 3,300 (1.1%) were called active. No stated cut-off is given here; in the data, active means binding response below about 67% or above about 130%; inconclusive means no clear call, values can overlap the other calls; inactive means in between. The full list was thinned out, with actives kept by preference.

The target of the assay is Mitogen-activated protein kinase kinase kinase 2 (Homo sapiens) (UniProt Q9Y2U5). Nature of the assay: wildtype MEKK2 PB1-MEK5 interaction, increase or decrease – biochemical, multiplex bead flow cytometry, Alexa488-MEK5, primary screen (AID 1531). As to conditions: Alexa488-MEK5 binding to MEKK2 WT, at 10 µM, actives lie on both sides.
Take `CC(NC(=O)C1CCCN(S(=O)(=O)c2ccc(-n3cnnn3)cc2)C1)c1ccc(F)cc1` (centres undefined): the binding response (% of control) was 108% (inactive).

In the case of `Cc1cc(C)n(CCNS(=O)(=O)c2ccc(Cl)cc2)n1`, the binding response (% of control) is 103% (inactive). Under `COc1ccc(SC[C@H](Cc2ccccc2)N2CCN(CCc3ccccc3)CCC2=O)cc1` stands 158% (active); under `COC(=O)c1ccc(Nc2ncnc3sccc23)cc1`, 102% (inactive). Under `COc1ccc(N2CCN(C(=O)[C@@H](NC(=O)c3cc(OC)cc(OC)c3)C(C)C)CC2)cc1` stands 108% (inactive); under `Cc1c(C)c(C)c(S(=O)(=O)N2CCC3(CC2)OCCO3)c(C)c1C`, 108% (inactive); under `CC(=O)Nc1ccc(S(=O)(=O)Nc2nccc(/C=C/c3ccccc3F)n2)cc1`, -6% (active). Under `CCC(C(=O)OCCN(CC)CC)c1ccccc1` (centres undefined) stands 101% (inactive); under `Cc1ccc(N(CC(=O)NC2CCCCC2)C(=O)CCCC(=O)Nc2ccccn2)c(C)c1`, 105% (inactive). On to `CCn1cc(CN2CCC(C(=O)Nc3cccc(-c4cccc(Cl)c4)c3)CC2)c(C)n1`, for which the binding response (% of control) is 166% (active). As for `C#CCOCCOCCOCCNc1nc(N2CCN(C(=O)[C@H](Cc3ccc(O)cc3)n3cc(C(N)CC(C)C)nn3)CC2)nc(N2CCN(C(=O)[C@H](CCC(=O)O)n3cc(C(N)[C@H](C)CC)nn3)CC2)n1` (some centres undefined), the figure is 106% (inactive); as for `CCn1c(NCCc2ccc(OC)c(OC)c2)nc2c1c(=O)n(C)c(=O)n2C`, 102% (inactive).

In the case of `CCOC(=O)C[C@H]1c2ccc(C(F)(F)F)cc2S(=O)(=O)N1c1ccccc1`, the binding response (% of control) is 98% (inactive). As for `COc1cc(OC)c2ccc(=O)oc2c1C(CCN1CCN(c2ccccc2)CC1)c1ccc2c(c1)OCO2` (centres undefined), the figure is 110% (inactive). As for `OCC[C@H]1C[C@H](O)[C@@H](O)[C@]2(CCCCO2)O1`, the figure is 98% (inactive); as for `CCC(C)N1CC(=O)N2Cc3[nH]c4ccccc4c3C[C@H]2C1=O` (some centres undefined), 109% (inactive); as for `Cc1cc(C)c(OCC(=O)N(Cc2cccs2)C2CCS(=O)(=O)C2)c(C)c1` (centres undefined), 101% (inactive).

Turning to `COc1ccc(CCNCc2c(-c3ccccc3)n(C)c3ccccc23)cc1`, the binding response (% of control) is 131% (inactive). As for `O=C(/C=C/c1ccc(OCc2c(F)cccc2Cl)cc1)N1CCOCC1`, the figure is 74% (inactive); as for `CCN(CC(=O)NCC(=O)Nc1cccc(C)c1C)Cc1ccccc1`, 103% (inactive). Under `O=C(Nc1ccc2ccccc2c1)Nc1ccc2snnc2c1` stands 158% (active); under `COc1ccc(CNC(=O)C2CCN(S(=O)(=O)N3CCOCC3)CC2)cc1`, 100% (inactive). As for `Cn1c(SCc2nc3ccccc3s2)nnc1-c1ccc2c(c1)OCO2`, the figure is 30% [inhibitor] (active).

Take `O=C(CSc1ccc(-c2ccc(Br)cc2)nn1)NCC1CCCO1` (centres undefined): the binding response (% of control) was 107% (inactive). Under `CCC1CCCCN1CCCNC(=O)C1CCC(Cn2c(=O)[nH]c3ccccc3c2=O)CC1` (centres undefined) stands 110% (inactive); under `CCn1c(-c2cc(OC)ccc2OC)csc1=Nc1c(C)n(C)n(-c2ccccc2)c1=O`, 107% (inactive). Under `COc1cc(NC(=O)NCC2CCN(Cc3ccc(C)cc3)CC2)cc(OC)c1OC` stands 113% (inactive); under `CC(C)CNS(=O)(=O)c1ccc(C(=O)Nc2ccc3c(c2)OCO3)cc1`, 103% (inactive). Regarding `O=c1[nH]cccc1-c1nc2ccccc2n1Cc1ccc(Cl)cc1`, the binding response (% of control) is 105% (inactive). Under `COc1ccc(CNC(=O)c2nnn(CC(=O)Nc3cc(C)cc(C)c3)c2N)cc1` stands 101% (inactive); under `CCOc1cc2ccccc2cc1C(=O)Nc1ccccn1`, 108% (inactive); under `CCC1CCCCN1CCCNC(=O)c1cc2c(Cl)nc3ccccc3c2s1` (centres undefined), 173% (active). Under `O=C(CN1CCc2ccccc21)NC(c1ccccc1)c1ccccc1` stands 95% (inactive); under `CCOC(=O)c1cc2occc2n1CC(=O)NC1CCC(C)CC1` (centres undefined), 99% (inactive).

Turning to `COc1ccc(-c2[nH]ncc2CN(C)Cc2cc(C)[nH]n2)c(F)c1`, the binding response (% of control) is 83% (inactive). Under `CSc1ccc(S(=O)(=O)N2CCC(C(=O)NCc3ccncc3)CC2)cc1` stands 105% (inactive); under `O=C(NCCCN1CCCCCC1)C1CC(=O)N(C2CCCC2)C1` (centres undefined), 162% (active); under `CCCCCCCCCCOC(=O)Cn1c(COc2ccc(C)cc2)[n+](C)c2ccccc21`, 319% (active). Under `CCC(Cc1ccccc1)NS(=O)(=O)c1ccc2c(c1)NC(=O)CS2` (centres undefined) stands 102% (inactive); under `O=C1N[C@@H](Cc2ccccc2)C(=O)N2[C@@H]3N(S(=O)(=O)c4ccc(F)cc4)c4ccccc4[C@]3(Br)C[C@@H]12`, 98% (inactive). Under `O=C1CC(N2CCN(c3ccc(F)cc3)CC2)C(=O)N1c1ccccc1` (centres undefined) stands 101% (inactive); under `O=C(Nc1ccc2c(c1)OCO2)c1sc2cc(Cl)ccc2c1Cl`, 19% (active).

For the molecule `CN1CCN(c2ccc(NC(=O)c3ccccc3)cc2)CC1`, the binding response (% of control) is 111% (inactive).

On to `O=C(NCCc1ccc(Cl)cc1Cl)c1cc([N+](=O)[O-])c[nH]c1=O`, for which the binding response (% of control) was 96% (inactive). Turning to `CCCCCCCCCCCCN1[C@@H](CC(C)=O)c2cc(F)cc(F)c2S1(=O)=O`, the binding response (% of control) is 103% (inactive). Under `O=C(NCCCN1CCCCCC1)c1ccc(N2CCCC2=O)cc1` stands 193% (active); under `Cc1cc(C)cc(C(=O)NC(CC(N)=O)c2ccc(N3CCC(N4CCCCC4)CC3)c([N+](=O)[O-])c2)c1` (centres undefined), 105% (inactive); under `COC(=O)c1c(NC(=O)CCCC(=O)O)sc2c1CCCCC2`, 98% (inactive). `CCOC(=O)CSc1nc2ccc(C)cc2n2cnnc12`: the binding response (% of control) was 96% (inactive).
